Results published in PubChem BioAssay.
Inconclusive results are not listed. The source made the active and inactive calls.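 Rule for the calls, unless noted: active = response below a set limit, under 55% cells CD8-positive and vesicle-bound, and CD8 cells' 90th-percentile brightness under 279; inactive = the rest.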

What was measured:
[1] = rapamycin-like changes in RPL19A-GFP expression – cell-based, S. cerevisiae, multiplex flow cytometry, primary screen (AID 1862; in the data active = percent of DMSO control GFP below about 86%;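 note: lower values mimic rapamycin by blocking the RPL19A rise seen in DMSO cells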); conditions: S. cerevisiae RPL19A-GFP strain, flow cytometry fluorescence, 3 h; at 10 µM; stronger effect = lower value
[2] = TOR pathway GLN3 branch reporter MEP2-GFP changes – S. cerevisiae, multiplex flow cytometry, primary screen (AID 1867;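 active = GFP response, as percent of the DMSO control, above the screen-wide mean plus 3 SD, about 139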;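 note: median GFP channel fluorescence of barcode-gated MEP2-GFP cells measured by flow cytometry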); conditions: S. cerevisiae MEP2-GFP strain, 3 h, at 10 µM, stronger effect = higher value, 100% means same as DMSO wells
[3] = TOR pathway RTG branch CIT2 reporter changes – S. cerevisiae, GFP fusion, multiplex flow cytometry, primary screen (AID 1870;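 active = percent response above a set limit, the screen-wide mean plus 3 SD, cut at about 130% in these data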;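 note: barcoded CIT2-GFP strain pooled with four other GFP strains with rapamycin as positive control; median GFP fluorescence per well over plate mean of DMSO wells so 100% = DMSO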); conditions: S. cerevisiae CIT2-GFP expression, 3 h, at 10 µM, stronger effect = higher value
[4] = TOR pathway LAP4-GFP level changes – S. cerevisiae, multiplex flow cytometry, primary screen (AID 1873;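 active = GFP signal, as percent of the solvent control, above the screen mean plus 3 SD, about 149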); conditions: S. cerevisiae LAP4-GFP expression, 3 h, at 10 µM, stronger effect = higher value
[5] = yeast AGP1-GFP level changes, GLN3 branch – cell-based, multiplex flow cytometry, S. cerevisiae, primary screen (AID 1887;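 active = GFP signal above the screen-wide mean plus 3 SD, that is over about 124.5% of the solvent control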;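 note: AGP1-GFP fusion strain of S. cerevisiae within a five-strain barcoded multiplex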); conditions: 3 h, at 10 µM, stronger effect = higher value
[6] = reduced mouse 2C T cell binding to pMHC/ICAM-1 vesicles – MLPCN validation set, flow cytometry, LFA-1/ICAM-1 modulator project, pilot screen (AID 2523); conditions: 2C mouse CD8+ T cells, at 7 µM, stronger effect = lower value; double positive events: measured here: CD8+/vesicle+ event percentage;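 for vesicle binding response: mean PE anti-B7-1 fluorescence of CD8+ cells relative to row control; 100% = QL9-loaded vesicles with DMSO vehicle in the same plate row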
[7] = target: Integrin beta-1 (Homo sapiens) + Integrin alpha-4 (Homo sapiens) (UniProt P13612+P05556); assay: alpha4beta1 integrin LIBS antibody binding reduction – U937 cells, HUTS-21 mAb, flow cytometry, validation set, VLA-4 allosteric modulator project, pilot screen (AID 2674;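 active = inhibition above 50%, about 3 SD of the validation set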;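 note: antibody binding induced by the VLA-4 ligand LDV present at three times its Kd; 0% = LDV ligand with antibody and no compound and 100% = antibody without LDV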); conditions: HUTS-21 LIBS mAb binding, at 6.7 µM, stronger effect = higher value, binding induced by LDV ligand
Integrin beta-1 (Homo sapiens) + Integrin alpha-4 (Homo sapiens), sequence (P05556 whole entry, looked up): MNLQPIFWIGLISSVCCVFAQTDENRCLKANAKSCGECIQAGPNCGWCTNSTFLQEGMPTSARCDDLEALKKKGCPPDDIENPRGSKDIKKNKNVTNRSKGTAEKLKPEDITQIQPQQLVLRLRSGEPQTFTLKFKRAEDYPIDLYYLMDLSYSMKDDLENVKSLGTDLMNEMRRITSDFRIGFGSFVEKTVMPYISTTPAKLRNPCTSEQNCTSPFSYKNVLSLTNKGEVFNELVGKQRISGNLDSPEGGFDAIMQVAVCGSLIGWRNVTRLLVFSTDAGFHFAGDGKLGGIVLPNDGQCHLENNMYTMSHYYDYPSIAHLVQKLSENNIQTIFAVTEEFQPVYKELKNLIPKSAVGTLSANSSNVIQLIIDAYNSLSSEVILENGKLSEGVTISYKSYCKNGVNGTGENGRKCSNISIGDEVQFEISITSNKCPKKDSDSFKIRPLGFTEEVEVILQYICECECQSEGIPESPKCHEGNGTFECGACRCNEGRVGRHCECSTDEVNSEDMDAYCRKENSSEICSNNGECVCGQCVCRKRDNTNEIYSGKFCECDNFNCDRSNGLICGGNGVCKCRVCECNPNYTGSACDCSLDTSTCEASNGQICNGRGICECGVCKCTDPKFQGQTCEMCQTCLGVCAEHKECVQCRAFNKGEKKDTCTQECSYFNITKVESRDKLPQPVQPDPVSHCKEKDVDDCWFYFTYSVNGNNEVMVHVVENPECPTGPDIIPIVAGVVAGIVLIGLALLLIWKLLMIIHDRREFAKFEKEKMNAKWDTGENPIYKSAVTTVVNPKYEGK
Integrin beta-1 (Homo sapiens) + Integrin alpha-4 (Homo sapiens), sequence (P13612 whole entry, looked up): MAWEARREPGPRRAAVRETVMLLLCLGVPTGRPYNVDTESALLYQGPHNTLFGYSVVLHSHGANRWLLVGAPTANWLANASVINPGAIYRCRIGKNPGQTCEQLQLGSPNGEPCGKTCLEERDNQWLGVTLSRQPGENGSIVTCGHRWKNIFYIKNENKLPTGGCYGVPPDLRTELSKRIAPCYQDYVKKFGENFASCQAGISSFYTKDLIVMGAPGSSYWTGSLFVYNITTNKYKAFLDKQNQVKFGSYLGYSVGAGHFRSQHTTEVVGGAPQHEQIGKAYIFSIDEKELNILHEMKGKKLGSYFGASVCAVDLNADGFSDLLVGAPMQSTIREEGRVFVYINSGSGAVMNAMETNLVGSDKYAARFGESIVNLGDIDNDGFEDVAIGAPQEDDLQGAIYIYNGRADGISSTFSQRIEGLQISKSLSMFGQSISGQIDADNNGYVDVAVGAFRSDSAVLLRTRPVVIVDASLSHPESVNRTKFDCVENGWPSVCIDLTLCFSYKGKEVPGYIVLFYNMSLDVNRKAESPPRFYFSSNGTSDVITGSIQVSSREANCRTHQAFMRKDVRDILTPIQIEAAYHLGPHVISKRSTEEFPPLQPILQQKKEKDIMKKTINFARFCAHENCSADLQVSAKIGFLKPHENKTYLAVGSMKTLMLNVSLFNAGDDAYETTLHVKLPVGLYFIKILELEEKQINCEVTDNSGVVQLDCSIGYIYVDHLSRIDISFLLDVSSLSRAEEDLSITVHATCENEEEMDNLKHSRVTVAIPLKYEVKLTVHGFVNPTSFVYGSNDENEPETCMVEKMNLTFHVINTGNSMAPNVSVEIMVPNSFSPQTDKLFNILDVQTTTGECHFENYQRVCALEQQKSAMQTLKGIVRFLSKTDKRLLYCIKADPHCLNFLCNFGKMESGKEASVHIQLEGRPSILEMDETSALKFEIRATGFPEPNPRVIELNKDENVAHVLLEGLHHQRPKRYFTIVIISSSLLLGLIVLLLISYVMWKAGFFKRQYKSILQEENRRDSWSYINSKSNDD

[8] = calorie-restriction mimetic ROS inhibitors, yeast – validation compound set, pilot screen (AID 2706;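 active = superoxide response below 65% of plate, a cut near 3 SD across the whole screen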;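 note: yeast exposed to compound for one week at 30 degrees C before staining; 100% = mean of all compound wells on the same plate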); conditions: S. cerevisiae aging, superoxide DHE fluorescence; at 10 µM; stronger effect = lower value
[9] = target: Beta-adrenergic receptor kinase 1 (Homo sapiens) (UniProt P25098); assay: GRK2 binders displacing RNA aptamer, biochemical, validation, human GRK2, bead flow cytometry (AID 488806;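 active = aptamer binding inhibition above 30%, about 3 SD of noise from non-fluorescent compounds; inactive = inhibition at or below 30%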); conditions: bead-bound GRK2, FAM-aptamer displacement, at 10 µM, stronger effect = higher value
Beta-adrenergic receptor kinase 1 (Homo sapiens), sequence (P25098 whole entry, looked up): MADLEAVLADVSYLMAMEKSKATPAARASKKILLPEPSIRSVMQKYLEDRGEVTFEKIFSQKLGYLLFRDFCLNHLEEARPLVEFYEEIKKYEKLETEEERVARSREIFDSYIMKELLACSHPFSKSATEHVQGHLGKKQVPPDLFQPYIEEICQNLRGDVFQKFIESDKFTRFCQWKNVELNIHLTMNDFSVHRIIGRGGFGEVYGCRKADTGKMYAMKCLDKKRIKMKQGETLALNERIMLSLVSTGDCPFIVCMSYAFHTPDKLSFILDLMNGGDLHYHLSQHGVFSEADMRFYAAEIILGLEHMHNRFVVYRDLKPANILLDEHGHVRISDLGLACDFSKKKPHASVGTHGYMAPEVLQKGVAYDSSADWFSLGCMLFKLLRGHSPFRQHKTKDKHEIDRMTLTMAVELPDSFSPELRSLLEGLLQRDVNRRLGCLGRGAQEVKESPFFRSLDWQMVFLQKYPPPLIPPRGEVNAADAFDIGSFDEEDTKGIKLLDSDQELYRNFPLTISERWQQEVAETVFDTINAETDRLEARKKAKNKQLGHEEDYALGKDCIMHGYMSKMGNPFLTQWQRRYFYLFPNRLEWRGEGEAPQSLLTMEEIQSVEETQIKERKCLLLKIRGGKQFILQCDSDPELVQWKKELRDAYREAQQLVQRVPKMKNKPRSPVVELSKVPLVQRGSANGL

[10] = target: Beta-2 adrenergic receptor (Homo sapiens) (UniProt P07550); assay: agonist-induced loss of surface beta2AR – cell-based, FAP fluorogen, flow cytometry, validation set, pilot screen (AID 504459;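 active = percent response above 42, roughly 3 SD of non-fluorescent test compounds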;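 note: agonist-driven loss of surface beta2AR via internalization measured by FAP dye flow cytometry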); conditions: Am2.2-beta2AR cells, at 10 µM, stronger effect = higher value
Beta-2 adrenergic receptor (Homo sapiens), sequence (P07550 whole entry, looked up): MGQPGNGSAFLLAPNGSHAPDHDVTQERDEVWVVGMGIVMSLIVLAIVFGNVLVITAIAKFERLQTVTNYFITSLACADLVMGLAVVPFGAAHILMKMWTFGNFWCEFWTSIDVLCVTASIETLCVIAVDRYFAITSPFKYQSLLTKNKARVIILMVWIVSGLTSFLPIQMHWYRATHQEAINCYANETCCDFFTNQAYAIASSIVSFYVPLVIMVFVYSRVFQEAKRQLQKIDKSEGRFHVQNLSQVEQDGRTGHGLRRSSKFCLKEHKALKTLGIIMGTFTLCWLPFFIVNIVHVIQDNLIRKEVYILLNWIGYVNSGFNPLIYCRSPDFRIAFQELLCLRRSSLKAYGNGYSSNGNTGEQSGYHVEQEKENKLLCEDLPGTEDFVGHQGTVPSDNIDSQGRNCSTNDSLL

[11] = target: AP-2 complex subunit beta (Homo sapiens) (UniProt P63010); assay: beta-arrestin/AP2 interaction blockers – biochemical, validation set, GST-AP2 beads, flow cytometry, pilot screen (AID 504541;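 active = inhibition above 54%, about 3 SD of non-fluorescent compounds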;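 note: AP2 carries R879A mutation and is captured from E. coli lysate; bead-bound FITC arrestin peptide fluorescence measuring arrestin peptide binding to AP2; 0% = DMSO wells and 100% = excess unlabeled arrestin peptide control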); conditions: FITC arrestin peptide, at 10 µM, stronger effect = higher value, AP2 beta2 appendage fragment, R879A mutant
AP-2 complex subunit beta (Homo sapiens), sequence (P63010 whole entry, looked up, the tested form may be a part, one chain of several): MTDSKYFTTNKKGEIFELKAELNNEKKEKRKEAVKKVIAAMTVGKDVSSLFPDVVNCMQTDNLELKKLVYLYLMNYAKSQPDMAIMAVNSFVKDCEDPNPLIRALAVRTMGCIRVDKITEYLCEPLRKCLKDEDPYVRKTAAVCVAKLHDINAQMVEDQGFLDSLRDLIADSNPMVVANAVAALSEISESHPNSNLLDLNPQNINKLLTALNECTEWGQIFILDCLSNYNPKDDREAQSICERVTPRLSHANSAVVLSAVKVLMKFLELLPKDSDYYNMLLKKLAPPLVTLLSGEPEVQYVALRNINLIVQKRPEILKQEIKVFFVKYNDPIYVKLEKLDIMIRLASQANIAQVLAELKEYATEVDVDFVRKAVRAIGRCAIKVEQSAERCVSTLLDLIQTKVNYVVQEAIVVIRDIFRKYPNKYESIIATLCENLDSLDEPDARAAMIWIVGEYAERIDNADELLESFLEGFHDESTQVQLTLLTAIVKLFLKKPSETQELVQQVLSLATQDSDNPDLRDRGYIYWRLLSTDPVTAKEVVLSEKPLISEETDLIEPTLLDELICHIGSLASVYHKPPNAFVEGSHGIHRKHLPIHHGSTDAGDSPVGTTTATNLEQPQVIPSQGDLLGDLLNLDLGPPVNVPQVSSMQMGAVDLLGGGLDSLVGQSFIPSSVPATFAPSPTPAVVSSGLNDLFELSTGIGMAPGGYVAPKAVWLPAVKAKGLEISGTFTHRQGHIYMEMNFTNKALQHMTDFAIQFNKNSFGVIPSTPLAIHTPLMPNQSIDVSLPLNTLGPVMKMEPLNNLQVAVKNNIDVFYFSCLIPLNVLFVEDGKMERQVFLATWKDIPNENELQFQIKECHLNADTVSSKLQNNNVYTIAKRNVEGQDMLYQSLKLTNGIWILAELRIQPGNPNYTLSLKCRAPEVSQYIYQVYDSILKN

[12] = cytosolic pH regulators acting via V-ATPase – S. cerevisiae, pHLuorin, HTS validation (AID 504600; in the data active = response above about 15%;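 note: plate controls were DMSO for no effect and reference compound for full effect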); conditions: V-ATPase proton transport, at 10 µM, stronger effect = higher value
[13] = system: anti-desmoglein-3 scFv antibody binding to human DSG3; assay: blockers of pathogenic pemphigus antibody–desmoglein-3 binding – biochemical, validation compound set, bead-based, flow cytometry, pilot screen (AID 588368;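 active = binding below the plate cutoff, the plate median minus 3 SD, with a reading above zero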;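 note: signal is the median channel fluorescence of bead-bound GFP antibody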); conditions: Protein G beads, DSG3-Fc, scFv-GFP binding, at 10 µM, stronger effect = lower value
[14] = Nile Red efflux blockade in pump-expressing yeast – validation compound set, multiplex, phenotypic, pilot screen (AID 588506;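 active = efflux inhibition above 0.42, the validation set average plus 4 SD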;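 note: Nile Red retained in cells so higher fluorescence means more efflux inhibition; 0 = negative control wells and 1 = enniatin B 25 µM full block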); conditions: S. cerevisiae pump-expressing triplex, Nile Red efflux flow cytometry; at 10 µM; stronger effect = higher value; the pumps come from Candida albicans
[15] = target: ATP-binding cassette sub-family B member 6 (Homo sapiens) (UniProt Q9NP58); assay: blockers of ABCB6-driven porphyrin uptake – K562-ABCB6 cells, flow cytometry, validation set, pilot screen (AID 588550;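 active = inhibition above the screen-wide mean plus 3 SD, about 51%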;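 note: 0% = DMSO wells and 100% = benzethonium chloride 70 µM positive control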); conditions: K562-ABCB6 porphyrin accumulation, 1 h, at 10 µM, stronger effect = higher value
ATP-binding cassette sub-family B member 6 (Homo sapiens), sequence (Q9NP58 whole entry, looked up): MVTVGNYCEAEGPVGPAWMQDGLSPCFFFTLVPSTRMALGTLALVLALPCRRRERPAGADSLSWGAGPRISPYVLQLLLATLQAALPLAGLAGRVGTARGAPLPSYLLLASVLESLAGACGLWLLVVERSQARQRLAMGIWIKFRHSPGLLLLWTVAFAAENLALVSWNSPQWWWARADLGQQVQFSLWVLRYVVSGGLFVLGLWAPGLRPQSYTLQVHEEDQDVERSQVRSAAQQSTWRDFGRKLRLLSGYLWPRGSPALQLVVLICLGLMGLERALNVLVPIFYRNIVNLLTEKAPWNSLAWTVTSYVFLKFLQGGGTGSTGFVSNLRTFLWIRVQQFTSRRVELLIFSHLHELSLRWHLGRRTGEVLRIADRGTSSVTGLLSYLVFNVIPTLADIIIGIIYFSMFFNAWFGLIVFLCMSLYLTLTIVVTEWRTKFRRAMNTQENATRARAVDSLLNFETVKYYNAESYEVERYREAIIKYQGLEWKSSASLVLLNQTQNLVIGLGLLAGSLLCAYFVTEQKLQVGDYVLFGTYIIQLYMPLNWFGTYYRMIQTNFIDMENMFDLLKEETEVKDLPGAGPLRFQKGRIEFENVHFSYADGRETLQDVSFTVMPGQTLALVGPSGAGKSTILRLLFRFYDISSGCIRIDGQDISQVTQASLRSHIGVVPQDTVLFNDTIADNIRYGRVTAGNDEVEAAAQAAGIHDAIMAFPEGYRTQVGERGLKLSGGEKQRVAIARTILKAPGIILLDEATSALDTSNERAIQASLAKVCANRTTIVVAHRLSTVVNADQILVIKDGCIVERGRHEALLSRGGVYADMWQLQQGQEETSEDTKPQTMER

[16] = AML differentiation inducers, ER-HoxA9 marrow cells – cell-based, GFP/MAC1 double positive, flow cytometry, validation set, primary screen (AID 588685;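 active = differentiation response of at least 50%, scaled between solvent and reference control, from cells with both markers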;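 note: compound exposure lasts four days before antibody staining and flow analysis; 0% = DMSO wells and 100% = 5 µM fulvestrant positive control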); conditions: stronger effect = higher value, normalized: vehicle 0, fulvestrant 100

## CCOc1ccc2nc(N/C(N)=N/S(C)(=O)=O)nc(C)c2c1
[1]
  percent of DMSO control GFP: 90.6% (inactive)
[2]
  GFP response vs DMSO: 132% (inactive)
[3]
  percent response of DMSO control: 107% (inactive)
[4]
  GFP response vs DMSO: 84.7% (inactive)
[5]
  GFP response, % of DMSO: 93.8% (inactive)
[6]
  double positive events: 67.9%
  vesicle binding response: 174% (inactive)
[7]
  inhibition: -3.24% (inactive)
[8]
  superoxide response (% of plate): 98.7% (inactive)
[9]
  aptamer binding inhibition: 3% (inactive)
[10]
  response: -5.51% (inactive)
[11]
  inhibition: 35.3% (inactive)
[12]
  response: -5.13% (inactive)
[13]
  binding (% of control): 95% (inactive)
[14]
  efflux inhibition (fraction of control): 0.05 (inactive)
[15]
  inhibition: 0% (inactive)
[16]
  differentiation response: 3.28% (inactive)

## CC(C)=CCC(C)(C)/C=N/NC(N)=O
[1]
  percent of DMSO control GFP: 101% (inactive)
[2]
  GFP response vs DMSO: 102% (inactive)
[3]
  percent response of DMSO control: 98.3% (inactive)
[4]
  GFP response vs DMSO: 109% (inactive)
[5]
  GFP response, % of DMSO: 111% (inactive)
[6]
  double positive events: 59.7%
  vesicle binding response: 464% (inactive)
[7]
  inhibition: 14.2% (inactive)
[8]
  superoxide response (% of plate): 97.9% (inactive)
[9]
  aptamer binding inhibition: 4% (inactive)
[10]
  response: -21.9% (inactive)
[11]
  inhibition: -2.34% (inactive)
[12]
  response: 1.02% (inactive)
[13]
  binding (% of control): 100% (inactive)
[14]
  efflux inhibition (fraction of control): 0 (inactive)
[15]
  inhibition: 4% (inactive)
[16]
  differentiation response: 5.85% (inactive)

## CCN(CC)CCCNC(=O)C1c2ccccc2Oc2ccccc21
[1]
  percent of DMSO control GFP: 100% (inactive)
[2]
  GFP response vs DMSO: 95.1% (inactive)
[3]
  percent response of DMSO control: 95.4% (inactive)
[4]
  GFP response vs DMSO: 89.4% (inactive)
[5]
  GFP response, % of DMSO: 97.2% (inactive)
[6]
  double positive events: 64.1%
  vesicle binding response: 1360% (inactive)
[7]
  inhibition: 13% (inactive)
[8]
  superoxide response (% of plate): 101% (inactive)
[9]
  aptamer binding inhibition: 2% (inactive)
[10]
  response: 2.25% (inactive)
[11]
  inhibition: 17% (inactive)
[12]
  response: -0.98% (inactive)
[13]
  binding (% of control): 101% (inactive)
[14]
  efflux inhibition (fraction of control): 0.49 (active)
[15]
  inhibition: -2% (inactive)
[16]
  differentiation response: 26.6% (inactive)

## CC(=O)OC(CC(=O)O)C[N+](C)(C)C (stereo not drawn)
[1]
  percent of DMSO control GFP: 100% (inactive)
[2]
  GFP response vs DMSO: 103% (inactive)
[3]
  percent response of DMSO control: 95.4% (inactive)
[4]
  GFP response vs DMSO: 92.7% (inactive)
[5]
  GFP response, % of DMSO: 97.6% (inactive)
[6]
  double positive events: 65%
  vesicle binding response: 243% (inactive)
[7]
  inhibition: -17.1% (inactive)
[8]
  superoxide response (% of plate): 103% (inactive)
[9]
  aptamer binding inhibition: 2% (inactive)
[10]
  response: -0.16% (inactive)
[11]
  inhibition: 14.1% (inactive)
[12]
  response: -2.66% (inactive)
[13]
  binding (% of control): 97.1% (inactive)
[14]
  efflux inhibition (fraction of control): 0.02 (inactive)
[15]
  inhibition: 10% (inactive)
[16]
  differentiation response: -8.55% (inactive)

## C=CCC1(Cl)C(=O)C(Cl)=C(N2CCOCC2)C1(OC)OC (stereo not drawn)
[1]
  percent of DMSO control GFP: 101% (inactive)
[2]
  GFP response vs DMSO: 94.1% (inactive)
[3]
  percent response of DMSO control: 108% (inactive)
[4]
  GFP response vs DMSO: 99.1% (inactive)
[5]
  GFP response, % of DMSO: 95.2% (inactive)
[6]
  double positive events: 59.1%
  vesicle binding response: 167% (inactive)
[7]
  inhibition: -4.52% (inactive)
[8]
  superoxide response (% of plate): 102% (inactive)
[9]
  aptamer binding inhibition: 2% (inactive)
[10]
  response: -2.88% (inactive)
[11]
  inhibition: -0.19% (inactive)
[12]
  response: -0.35% (inactive)
[13]
  binding (% of control): 98.9% (inactive)
[14]
  efflux inhibition (fraction of control): -0.21 (inactive)
[15]
  inhibition: 8% (inactive)
[16]
  differentiation response: -4% (inactive)

## Cc1cccc(OCC(=O)Nc2ccc(C(=O)NCC(C)C)cc2)c1
[1]
  percent of DMSO control GFP: 102% (inactive)
[2]
  GFP response vs DMSO: 102% (inactive)
[3]
  percent response of DMSO control: 98.3% (inactive)
[4]
  GFP response vs DMSO: 110% (inactive)
[5]
  GFP response, % of DMSO: 115% (inactive)
[6]
  double positive events: 62.1%
  vesicle binding response: 156% (inactive)
[7]
  inhibition: 16.8% (inactive)
[8]
  superoxide response (% of plate): 97.4% (inactive)
[9]
  aptamer binding inhibition: 3% (inactive)
[10]
  response: -25% (inactive)
[11]
  inhibition: -3.7% (inactive)
[12]
  response: 0.58% (inactive)
[13]
  binding (% of control): 99.3% (inactive)
[14]
  efflux inhibition (fraction of control): -0.09 (inactive)
[15]
  inhibition: 3% (inactive)
[16]
  differentiation response: 32.5% (inactive)

## Cn1c(=O)c2[nH]cnc2n(C)c1=O
[1]
  percent of DMSO control GFP: 90.9% (inactive)
[2]
  GFP response vs DMSO: 133% (inactive)
[3]
  percent response of DMSO control: 96.6% (inactive)
[4]
  GFP response vs DMSO: 80.9% (inactive)
[5]
  GFP response, % of DMSO: 87.7% (inactive)
[6]
  double positive events: 67.8%
  vesicle binding response: 159% (inactive)
[7]
  inhibition: -1.3% (inactive)
[8]
  superoxide response (% of plate): 95.3% (inactive)
[9]
  aptamer binding inhibition: 4% (inactive)
[10]
  response: -0.49% (inactive)
[11]
  inhibition: -6.69% (inactive)
[12]
  response: -2.04% (inactive)
[13]
  binding (% of control): 101% (inactive)
[14]
  efflux inhibition (fraction of control): -0.46 (inactive)
[15]
  inhibition: 9% (inactive)
[16]
  differentiation response: -2.46% (inactive)

## COc1ccc2c(c1OC)C(=O)N1C2SC[C@H]1C(=O)NC1CC(C)(C)NC(C)(C)C1 (stereo partly drawn)
[1]
  percent of DMSO control GFP: 99.8% (inactive)
[2]
  GFP response vs DMSO: 133% (inactive)
[3]
  percent response of DMSO control: 111% (inactive)
[4]
  GFP response vs DMSO: 84.7% (inactive)
[5]
  GFP response, % of DMSO: 93.1% (inactive)
[6]
  double positive events: 48.3%
  vesicle binding response: 17.2% (active)
[7]
  inhibition: 1.61% (inactive)
[8]
  superoxide response (% of plate): 91.6% (inactive)
[9]
  aptamer binding inhibition: 6% (inactive)
[10]
  response: 3.43% (inactive)
[11]
  inhibition: 39.2% (inactive)
[12]
  response: -0.76% (inactive)
[13]
  binding (% of control): 103% (inactive)
[14]
  efflux inhibition (fraction of control): 0.09 (inactive)
[15]
  inhibition: 1% (inactive)
[16]
  differentiation response: 30.3% (inactive)

## COc1ccccc1C(CCN(Cc1ccccc1)C(C)=O)c1ccco1 (stereo not drawn)
[1]
  percent of DMSO control GFP: 91.5% (inactive)
[2]
  GFP response vs DMSO: 130% (inactive)
[3]
  percent response of DMSO control: 103% (inactive)
[4]
  GFP response vs DMSO: 78.7% (inactive)
[5]
  GFP response, % of DMSO: 88% (inactive)
[6]
  double positive events: 56.4%
  vesicle binding response: 145% (inactive)
[7]
  inhibition: 8.4% (inactive)
[8]
  superoxide response (% of plate): 122% (inactive)
[9]
  aptamer binding inhibition: 6% (inactive)
[10]
  response: -11.5% (inactive)
[11]
  inhibition: 2.58% (inactive)
[12]
  response: 0.45% (inactive)
[13]
  binding (% of control): 102% (inactive)
[14]
  efflux inhibition (fraction of control): 0.12 (inactive)
[15]
  inhibition: 15% (inactive)
[16]
  differentiation response: 1.64% (inactive)
